Test results from PubChem BioAssay (EPA / NIEHS).
Activity calls are given as the source filed them. The calls were made as follows: active = hit-call score of the fitted dose curve at least 0.9, where 1 is the maximum; inactive = score below 0.9.

Assays:
[1] = read-out: Vascular cell adhesion molecule 1 (VCAM1), VCAM1 (gene 7412); assay: BSK_4H_VCAM1: BioMAP Diversity Plus: 4H Assay for Vascular cell adhesion molecule 1 (VCAM1) Biomarker Activity (AID 2283033); details: primary human endothelial cells (HUVEC); actives raise or lower the signal
In short: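 HUVEC, 24 h post-dose; VCAM-1 by ELISA. Bidirectional curve fit vs DMSO baseline. Parallel SRB total-protein stain (0.1% SRB after 10% TCA fixation, 560 nm) for cytotoxicity.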

[2] = read-out: Interferon-gamma inducible Protein 10 (IP10), CXCL10 (gene 3627); assay: BSK_BE3C_IP10: BioMAP Diversity Plus: BE3C Assay for Interferon-gamma inducible Protein 10 (IP10) Biomarker Activity (AID 2283034); details: primary human bronchial epithelial cells; actives raise or lower the signal
In short: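 ELISA readout of IP-10 in BE3C system: primary human bronchial epithelial cells, 24 h post-dosing; bidirectional curve fit vs DMSO baseline.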

[3] = read-out: Monokine induced gamma interferon (MIG), CXCL9 (gene 4283); assay: BSK_BE3C_MIG: BioMAP Diversity Plus: BE3C Assay for Monokine induced gamma interferon (MIG) Biomarker Activity (AID 2283035); details: primary human bronchial epithelial cells; actives raise or lower the signal;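 also: MIG protein measured by ELISA in BE3C cultures after 24 h of dosing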
In short: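 Dose cells (human primary bronchial epithelial), incubate 24 h, quantify MIG by ELISA, then fit concentration–response in both directions relative to DMSO control.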

[4] = read-out: Transforming growth factor beta 1 (TGFb1), TGFB1 (gene 7040); assay: BSK_BE3C_TGFb1: BioMAP Diversity Plus: BE3C Assay for Transforming growth factor beta 1 (TGFb1) Biomarker Activity (AID 2283036;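 also: TGF-b1 protein level measured by ELISA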); details: primary human bronchial epithelial cells; actives raise or lower the signal
In short: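 Read-out: ELISA for TGF-b1 in primary human bronchial epithelial cultures, 24 h post-dose. Bidirectional curve fitting vs DMSO control; gain or loss of signal both scored.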

[5] = read-out: Plasminogen activator inhibitor-1 (PAI1), SERPINE1 (gene 5054); assay: BSK_BE3C_PAI1: BioMAP Diversity Plus: BE3C Assay for Plasminogen activator inhibitor-1 (PAI1) Biomarker Activity (AID 2283037); details: primary human bronchial epithelial cells; actives raise or lower the signal
In short: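 ELISA read-out of PAI-1 from human bronchial epithelial primary cells, 24 h post-dosing; bidirectional curve fit vs DMSO baseline, gain or loss of signal scored.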

[6] = read-out: urokinase plasminogen activator (uPA), PLAU (gene 5328); assay: BSK_BE3C_uPA: BioMAP Diversity Plus: BE3C Assay for urokinase plasminogen activator (uPA) Biomarker Activity (AID 2283038); details: primary human bronchial epithelial cells; actives raise or lower the signal
In short: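 Bronchial epithelial cells (human, primary); chemical 24 h; uPA by ELISA; bidirectional fit vs DMSO. SRB (0.1%, after 10% TCA fixation, 560 nm) in parallel cultures for cytotoxicity.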

[7] = read-out: Urokinase-type plasminogen activator receptor (uPAR), PLAUR (gene 5329); assay: BSK_BE3C_uPAR: BioMAP Diversity Plus: BE3C Assay for Urokinase-type plasminogen activator receptor (uPAR) Biomarker Activity (AID 2283039); details: primary human bronchial epithelial cells; actives raise or lower the signal;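 also: uPAR protein level measured by ELISA on the cells; cells exposed to compound for one day before measurement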
In short: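 ELISA readout of uPAR on human lung primary bronchial epithelial cells, 24 h post-dosing. Bidirectional curve fit relative to DMSO vehicle baseline; gain or loss of signal both scored.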

[8] = read-out: Interleukin-6 (IL6), IL6 (gene 3569); assay: BSK_CASM3C_IL6: BioMAP Diversity Plus: CASM3C Assay for Interleukin-6 (IL6) Biomarker Activity for (AID 2283040); details: primary human coronary artery smooth muscle cells; actives raise or lower the signal
[9] = read-out: Tissue plasminogen activator (tPA), PLAT (gene 5327); assay: BSK_BE3C_tPA: BioMAP Diversity Plus: BE3C Assay for Tissue plasminogen activator (tPA) Biomarker Activity (AID 2283041); details: primary human bronchial epithelial cells; actives raise or lower the signal;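 also: tPA level quantified by ELISA one day after compound addition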
In short: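 ELISA read-out of tPA on human primary bronchial epithelial cells, 24 h post-dosing; bidirectional fit vs DMSO negative control/baseline.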

[10] = read-out: Interleukin-8 (IL8), CXCL8 (gene 3576); assay: BSK_CASM3C_IL8: BioMAP Diversity Plus: CASM3C Assay for Interleukin-8 (IL8) Biomarker Activity (AID 2283042); details: primary human coronary artery smooth muscle cells; actives raise or lower the signal;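 also: IL-8 protein level quantified by ELISA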
[11] = read-out: Human Leukocyte Antigen - DR isotype (HLADR), HLA-DRA (gene 3122); assay: BSK_CASM3C_HLADR: BioMAP Diversity Plus: CASM3C Assay for Human Leukocyte Antigen - DR isotype (HLADR) Biomarker Activity (AID 2283043); details: primary human coronary artery smooth muscle cells; actives raise or lower the signal;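 also: cell-surface HLA-DR protein level quantified by ELISA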
[12] = read-out: Macrophage colony-stimulating factor (MCSF), CSF1 (gene 1435); assay: BSK_CASM3C_MCSF: BioMAP Diversity Plus: CASM3C Assay for Macrophage colony-stimulating factor (MCSF) Biomarker Activity (AID 2283044); details: primary human coronary artery smooth muscle cells; actives raise or lower the signal;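 also: M-CSF protein amount quantified by ELISA after 24 h exposure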
[13] = read-out: Low-density lipoprotein receptor (LDLR), LDLR (gene 3949); assay: BSK_CASM3C_LDLR: BioMAP Diversity Plus: CASM3C Assay for Low-density lipoprotein receptor (LDLR) Biomarker Activity (AID 2283045); details: primary human coronary artery smooth muscle cells; actives raise or lower the signal;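 also: LDLR protein level on the cell surface quantified by ELISA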
[14] = read-out: Monocyte Chemoattractant Protein-1 (MCP1), CCL2 (gene 6347); assay: BSK_CASM3C_MCP1: BioMAP Diversity Plus: CASM3C Assay for Monocyte Chemoattractant Protein-1 (MCP1) Biomarker Activity (AID 2283046); details: primary human coronary artery smooth muscle cells; actives raise or lower the signal;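 also: MCP-1 level quantified by ELISA 24 h after dosing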
[15] = BSK_CASM3C_Proliferation: Cell Proliferation Assessment in the BioMAP Diversity Plus: CASM3C Assay (AID 2283047); details: primary human coronary artery smooth muscle cells;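 also: sulforhodamine B total protein stain as relative cell number at 560 nm; sub-confluent cells exposed 48 h before staining; fitted both ways against DMSO so gain or loss of cell number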
[16] = read-out: Monokine induced gamma interferon (MIG), CXCL9 (gene 4283); assay: BSK_CASM3C_MIG: BioMAP Diversity Plus: CASM3C Assay for Monokine induced gamma interferon (MIG) Biomarker Activity (AID 2283048); details: primary human coronary artery smooth muscle cells; actives raise or lower the signal;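 also: MIG protein level measured by ELISA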
[17] = read-out: serum amyloid A (SAA), SAA1 (gene 6288); assay: BSK_CASM3C_SAA: BioMAP Diversity Plus: CASM3C Assay for serum amyloid A (SAA) Biomarker Activity (AID 2283049); details: primary human coronary artery smooth muscle cells; actives raise or lower the signal;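 also: SAA protein level quantified by ELISA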
[18] = BSK_CASM3C_SRB: Viability Assessment in the BioMAP Diversity Plus: CASM3C Assay (AID 2283050); details: primary human coronary artery smooth muscle cells;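 also: total protein by SRB staining as cytotoxicity measure in parallel cultures; cells exposed to compound for 24 h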
[19] = read-out: Thrombomodulin, THBD (gene 7056); assay: BSK_CASM3C_Thrombomodulin: BioMAP Diversity Plus: CASM3C Assay for Thrombomodulin Biomarker Activity (AID 2283051); details: primary human coronary artery smooth muscle cells; actives raise or lower the signal;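 also: thrombomodulin protein level measured by ELISA 24 h after dosing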
[20] = read-out: Tissue Factor, F3 (gene 2152); assay: BSK_CASM3C_TissueFactor: BioMAP Diversity Plus: CASM3C Assay for Tissue Factor Biomarker Activity (AID 2283052); details: primary human coronary artery smooth muscle cells; actives raise or lower the signal;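 also: cell surface tissue factor protein level read by ELISA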

Measured: AC50

CC(COCC(C)OC(=O)c1ccccc1)OC(=O)c1ccccc1 (stereo not given)
inactive: all assays above

O=NO
inactive: all assays above

CC1=C(C)S(=O)(=O)CCS1(=O)=O
inactive: all assays above

C/C=C/c1ccc(OC)cc1
inactive: all assays above

CCc1nc(N)nc(N)c1-c1ccc(Cl)cc1
inactive: all assays above

N[C@@H](Cc1c[nH]c2ccccc12)C(=O)O
inactive: all assays above

CCCCCCCC(=O)OC
inactive: all assays above

COc1ccc(OC(F)(F)F)cc1CN[C@H]1CCCN[C@H]1c1ccccc1
active: [6] 20 µM | [11] 14.7 µM | [13] 6.31 µM | [15] 29.6 µM | [18] 15 µM
inactive: all other assays above

CC(=O)[C@@]1(O)CC[C@H]2[C@@H]3CCC4=CC(=O)CC[C@]4(C)[C@H]3CC[C@@]21C
active: [8] 29.5 µM
inactive: all other assays above

Cc1cn([C@H]2C=C[C@@H](CO)O2)c(=O)[nH]c1=O
inactive: all assays above

CCCCC(CC)CO (stereo not given)
inactive: all assays above

CC(C)OC(=O)C(C)(C)Oc1ccc(C(=O)c2ccc(Cl)cc2)cc1
active: [1] 17 µM | [13] 20 µM | [19] 11 µM
inactive: all other assays above

Oc1ccc(O)cc1
active: [1] 10.9 µM | [6] 7.83 µM | [11] 9.58 µM | [12] 15.1 µM | [15] 25.7 µM | [19] 10.7 µM
inactive: all other assays above

CCCCC(CC)COP(=O)(OCC(CC)CCCC)OCC(CC)CCCC (stereo not given)
active: [1] 6.21 µM | [19] 7.89 µM
inactive: all other assays above
